Inconclusive results are not listed. The source made the active and inactive calls. Unless noted, the call rests on the fitted dose curve.
Experiment: qHTS assay to identify small molecule agonists of H2AX - cell viability counter screen (AID 1224847); further: top concentration of the series differs between compounds; nearly all actives have a fitted effect of over 30% in size
Conditions: CHO-K1 viability, CellTiter-Glo luminescence, 3 h; series mostly up to 154 µM; activity change, negative = cytotoxicity: at the top concentration
Method in brief: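 Read-out: CellTiter-Glo luminescence, 30 min RT. Cells: wild-type CHO-K1, 1000/well, 10% FBS, plated overnight at 37C. Treatment: 15 concentrations, 3 hr, 37C, 0.76% DMSO.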
On the % scale 0 is the no-effect control and ±100 the full control effect.

SMILES | activity change, negative = cytotoxicity
O=C(C1CCCCC1)N1CC(=O)N2CCCc3ccccc3C2C1 (stereo not given) | 1.51% [at 70.9 µM] (inactive)
Nc1cccc2c(=O)[nH][nH]c(=O)c12 | -11.7% (inactive)
CC(=O)Nc1ccccc1O | 9.76% (inactive)
Cc1ccc(NC(=O)c2ccc(CN3CCN(C)CC3)cc2)cc1Nc1nccc(-c2cccnc2)n1 | 2.63% [at 70.9 µM] (inactive)
COc1ccnc2c1CCCCC2S(=O)c1nc2ccccc2[nH]1 (stereo not given) | 6.67% [at 70.9 µM] (inactive)
Oc1ccc(CCNCCCCCCNCCc2ccccc2)cc1O | -1.24% [at 70.9 µM] (inactive)
O=c1[nH]nc(-c2ccc([N+](=O)[O-])o2)o1 | 2.99% (inactive)
CCCCCCC/C=C/C=O | 1.7% (inactive)
COC(=O)Cc1cccc2ccccc12 | 2.34% (inactive)
CCCCOc1ccc(N)cc1 | 0.556% (inactive)
CC/C=C\CCO | 1.41% (inactive)
CCc1c(C)[nH]c2c1C(=O)C(CN1CCOCC1)CC2 (stereo not given) | 0.87% [at 70.9 µM] (inactive)
COC(=O)C(C)(C)C | 2.96% (inactive)
CC(C)C/C=C(\C=O)c1ccccc1 | -9.54% (inactive)
CC(=O)Oc1cccc2c1C(=O)c1c(OC(C)=O)cc(C(=O)O)cc1C2=O | 0.0921% [at 70.9 µM] (inactive)
COc1ccc(/C=C/c2cc(OC)cc(=O)o2)cc1 | -10.6% [at 70.9 µM] (inactive)
O=C1c2ccccc2C(=O)C1c1ccc2ccccc2n1 | -15.1% [at 70.9 µM] (inactive)

SMILES | activity change, negative = cytotoxicity
CCCCCCCCCC(C)C=O (stereo not given) | -0.112% (inactive)
CC(C)CC(C)(C)C | -12.3% (inactive)
CCCC1CCOC(C)S1 (stereo not given) | 0.973% (inactive)
CC(C)(Cc1c[nH]c2ccccc12)NCC(O)COc1ccccc1C#N (stereo not given) | -0.754% [at 70.9 µM] (inactive)
O=Cc1ccc(Cl)c([N+](=O)[O-])c1 | 13.1% (inactive)
CCn1nc(Cc2ccccc2)cc1C1CCN(C[C@H]2C[C@H](N(C)[C@@H](C(=O)O)C(C)C)C[C@@H]2c2cccc(F)c2)CC1 | 10.5% (inactive)
O=C(O)c1ccncc1 | 0.327% (inactive)
COC(=O)/C=C/C(C)=C\C=C\C(C)=C\C=C\C=C(C)\C=C\C=C(C)\C=C\C(=O)O | 3.14% (inactive)
NC(=O)c1ccccc1C(N)=O | 2.87% (inactive)
O=C1c2ccccc2C(=O)c2c1ccc(O)c2O | -11.9% [at 70.9 µM] (inactive)
O=[N+]([O-])c1ccccc1CCO | 1.42% (inactive)
CCCN(C1CCN(C(=O)C2CCNCC2)CC1)[C@@H]1CCc2ccc(OC)cc2C1 | -6.98% (inactive)
O=C(N[C@@H](Cc1ccccc1)[C@@H](O)C(=O)N1C[C@@H](O)[C@@H](O)C1)c1cc2cc(Cl)ccc2[nH]1 | -9.56% (inactive)
C(/C=C/C=C/Nc1ccccc1)=Nc1ccccc1 | 1.51% (inactive)
CC(C)(C)c1ccc(CCC=O)cc1 | -7.65% (inactive)
Sc1nc(S)nc(S)n1 | 0.882% [at 70.9 µM] (inactive)

Experiment: qHTS assay to identify small molecule antagonists of the estrogen related receptor (ERR) signaling pathway from Tox21 library (AID 1224848; active means well fitted inhibition curve with a large enough effect in the repeat runs; further: nearly all actives have a fitted effect of over 50% in size; further: potency means the concentration at half of the fitted maximal effect)
Conditions: ERR reporter cell line, luciferase antagonist mode, 18 h; series mostly up to 92.4 µM; activity, negative = inhibition: at the top concentration
Method in brief: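 First, 2,000 ERR cells per well were plated and held 6 h at 37 C/5% CO2. Next, compounds in DMSO were pinned in and left 18 h at 37 C. Finally, ONE-Glo was added and luminescence read after 30 min at room temperature.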

SMILES | Potency | activity, negative = inhibition
Nc1cccc2c(=O)[nH][nH]c(=O)c12 | 48.8 µM (active) | –
COC(=O)C(C)(C)C | – | -10.1% (inactive)
CC(=O)Oc1cccc2c1C(=O)c1c(OC(C)=O)cc(C(=O)O)cc1C2=O | 23.7 µM (active) | –
COC(=O)/C=C/C(C)=C\C=C\C(C)=C\C=C\C=C(C)\C=C\C=C(C)\C=C\C(=O)O | – | 7.23% (inactive)
NC(=O)c1ccccc1C(N)=O | 48.8 µM (active) | –

Experiment: qHTS assay to identify small molecule agonists of the estrogen related receptor (ERR) signaling pathway from Tox21 library (AID 1224849); further: nearly all actives have a fitted effect of over 15% in size
Conditions: ERR reporter cell line, ONE-Glo luciferase, 18 h; at 92.4 µM (top of the series) unless noted
Method in brief: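 Reporter cells (ERR, NTP source) treated with Tox21 10K compounds 18 h, 37 C. Readout: ONE-Glo luminescence, 30 min RT.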

SMILES | activity change, positive = activation
Nc1cccc2c(=O)[nH][nH]c(=O)c12 | -53.6% (inactive)
CC(=O)Nc1ccccc1O | -0.899% (inactive)
Oc1ccc(CCNCCCCCCNCCc2ccccc2)cc1O | -19.4% [at 42.5 µM] (inactive)
O=c1[nH]nc(-c2ccc([N+](=O)[O-])o2)o1 | -20.3% (inactive)
CCCCOc1ccc(N)cc1 | 3.06% (inactive)
CC/C=C\CCO | 0.448% (inactive)
COC(=O)C(C)(C)C | -7.89% (inactive)
CC(C)C/C=C(\C=O)c1ccccc1 | -20.3% (inactive)
CC(=O)Oc1cccc2c1C(=O)c1c(OC(C)=O)cc(C(=O)O)cc1C2=O | -46.2% [at 42.5 µM] (inactive)
COc1ccc(/C=C/c2cc(OC)cc(=O)o2)cc1 | 55.8% [at 42.5 µM] (active)
CC(C)CC(C)(C)C | -31.7% (inactive)
CC(C)(Cc1c[nH]c2ccccc12)NCC(O)COc1ccccc1C#N (stereo not given) | -15.2% [at 42.5 µM] (inactive)
O=Cc1ccc(Cl)c([N+](=O)[O-])c1 | -38.6% (inactive)
CCn1nc(Cc2ccccc2)cc1C1CCN(C[C@H]2C[C@H](N(C)[C@@H](C(=O)O)C(C)C)C[C@@H]2c2cccc(F)c2)CC1 | -18.7% (inactive)
CC1=CC(=C(c2ccc(N)cc2)c2ccc(N)cc2)C=CC1=N | -47.7% [at 8.39 µM] (inactive)
Clc1cc(Cl)c2c(c1)N=C1CCCCCN1C2 | 2.85% [at 42.5 µM] (inactive)
O=C(O)c1ccncc1 | -23.5% (inactive)
COC(=O)/C=C/C(C)=C\C=C\C(C)=C\C=C\C=C(C)\C=C\C=C(C)\C=C\C(=O)O | 4.73% (inactive)
NC(=O)c1ccccc1C(N)=O | -52.8% (inactive)
CCCN(C1CCN(C(=O)C2CCNCC2)CC1)[C@@H]1CCc2ccc(OC)cc2C1 | -8.07% (inactive)
O=C(N[C@@H](Cc1ccccc1)[C@@H](O)C(=O)N1C[C@@H](O)[C@@H](O)C1)c1cc2cc(Cl)ccc2[nH]1 | -40.7% (inactive)
Sc1nc(S)nc(S)n1 | -29.2% [at 42.5 µM] (inactive)

— PubChem BioAssay (Tox21)
